Sampled rows, rich in hits. Any-hit rate of the full collection: about 3.8%.
A549 viability – Nrf2 qHTS screen for inhibitors: counterscreen for cytotoxicity. 390,000 compounds, 0.16% hits. A549 ARE-Fluc cells, CellTiter-Fluor viability, 18-24 h. Potency, µM (top dose mostly 46 µM), actives largely listed as inhibitors
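A549 ARE-Fluc cells in 5% FBS OPTI-MEM, 5000 cells/well, rested 2 h then exposed to compounds in concentration-response for 18-24 h at 37 °C. Viability by CellTiter-Fluor fluorescence (Ex 405/Em 525) after 30 min; luciferase luminescence (BugLite, 15 min, RT) read afterwards.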
IDH1 R132H inh – qHTS for Inhibitors of mutant isocitrate dehydrogenase 1 (IDH1): qHTS. Isocitrate dehydrogenase [NADP] cytoplasmic (Homo sapiens), O75874. IDH1-R132H enzyme, NADPH consumption, diaphorase/resazurin fluorescence. Potency, µM (series often up to 76.6 µM), actives largely listed as inhibitors. 390,000 compounds, 0.093% hits. AID 602179, 2012; also: nearly all actives have a fitted effect of over 65% in size
Target sequence (O75874 whole entry R132H, stated change not applied): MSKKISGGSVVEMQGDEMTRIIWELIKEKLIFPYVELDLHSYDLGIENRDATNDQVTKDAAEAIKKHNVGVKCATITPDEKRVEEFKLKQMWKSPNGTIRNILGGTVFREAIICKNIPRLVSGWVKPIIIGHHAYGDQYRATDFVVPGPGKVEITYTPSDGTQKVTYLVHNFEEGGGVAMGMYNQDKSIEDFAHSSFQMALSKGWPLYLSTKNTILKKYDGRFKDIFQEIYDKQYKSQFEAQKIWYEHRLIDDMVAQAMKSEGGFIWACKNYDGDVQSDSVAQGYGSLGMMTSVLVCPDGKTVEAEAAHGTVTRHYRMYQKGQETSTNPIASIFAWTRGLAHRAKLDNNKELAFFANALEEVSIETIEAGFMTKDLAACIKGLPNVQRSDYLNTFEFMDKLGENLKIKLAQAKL
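IDH1-R132H (0.5 ug/mL) preincubated 30 min with compound, then NADPH (0.016 mM) and alpha-KG (2 mM) added; 80 min at RT, pH 7.5. Remaining NADPH coupled via diaphorase/resazurin to fluorescence (540/590 nm); concentration-response curves normalized to no-enzyme control.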
ELG1 DNA repair – qHTS screen for small molecules that inhibit ELG1-dependent DNA repair in human embryonic kidney (HEK293T) cells expressing luciferase-tagged ELG1; Potency, µM (doses to about 46.1 µM), hits mostly inhibitors; HEK293T ELG1-luciferase reporter, luminescence, 16 h; DNA damage induced by 5-fluorouridine; 330,000 compounds, 2.3% hits; also: nearly all actives have a fitted effect of over 55% in size
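HEK293T cells expressing luciferase-tagged ELG1 (2,000/well) received 5-Fluorouridine plus compound or DMSO for 16 hr at 37 °C. Luciferase was read by ONE-Glo luminescence after 30 min at room temperature.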
Nrf2 activator – qHTS of Nrf2 Activators; AREc32 ARE-luciferase reporter (MCF7-derived line), luminescence, 24 h; 410,000 compounds, 0.31% hits; Potency, µM (top dose mostly 46.1 µM), hits mostly activators; also: nearly all actives have a fitted effect of over 65% in size
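Steps: seed AREc32_Fluc cells (1000/well, 5% FBS OPTI-MEM); incubate overnight at 37 deg C; add 23 nL compound; incubate 24 hr; add Steady-Glo; hold 30 min RT; read luminescence.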
Nrf2 block – Nrf2 qHTS screen for inhibitors | 360,000 compounds, 2.1% hits | A549 ARE-Fluc reporter, luciferase luminescence, 18-24 h | AID 504444, 2011 | Potency, µM (series often up to 46 µM), usual class: inhibitors; also: nearly all actives have a fitted effect of over 60% in size
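A549 ARE_Fluc cells, 5000/well, 5% FBS OPTI-MEM; compounds in dose-response, 18-24 h at 37 °C/5% CO2; CellTiter-Fluor viability read (Ex 405/Em 525), then BugLite luciferase luminescence = Nrf2 activity.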
A number is an active result; [ ] = remark or other dose. Calls follow the shape of the dose curve; as a rule, active = well fitted curve in the direction sought with a large enough effect; inconclusive = small, poorly fitted or top-dose-only effect, or another doubt; inactive = no such curve, though single readings can be large; an effect the other way counts as inactive or inconclusive.

Results for Fc1ccc(NC(=S)NNc2ncc(C(F)(F)F)cc2Cl)c(F)c1 ?
A549 viability: inconclusive; IDH1 R132H inh: inactive; ELG1 DNA repair: inconclusive; Nrf2 activator: inactive; Nrf2 block: inconclusive

Results for NC(=O)/C=C\C(=O)Nc1cccc(C(F)(F)F)c1 ?
A549 viability: inactive; IDH1 R132H inh: inactive; ELG1 DNA repair: inactive; Nrf2 activator: inconclusive; Nrf2 block: 1.8µM

Results for O=C(CNC(=O)c1cccc(Cl)c1)OC(C(=O)Nc1cc(C(F)(F)F)ccc1Cl)c1ccccc1 (stereo not drawn) ?
A549 viability: inactive; Nrf2 block: 23µM

What do the screens show for `CCN(C(=O)C=Cc1ccco1)c1ccccc1`?
A549 viability: inactive; IDH1 R132H inh: inactive; Nrf2 activator: 14µM; Nrf2 block: inactive

Results for CC(C)(C)OC(=O)C[C@H]1C/C=C\C[C@@H](CC(=O)N(CCO)Cc2ccccc2)C(=O)N[C@H](Cc2c[nH]c3ccccc23)COC1=O ?
A549 viability: inactive; IDH1 R132H inh: inactive; ELG1 DNA repair: 21µM; Nrf2 activator: inactive; Nrf2 block: inactive

Results for COC(=O)c1ccc(CNC(=O)Cn2cnc3c(SC)nc(N)nc32)cc1 ?
A549 viability: inactive; IDH1 R132H inh: inactive; ELG1 DNA repair: inconclusive; Nrf2 activator: inactive; Nrf2 block: 23µM

Results for CSc1nc2sc3c(c2c(=O)n1-c1ccccc1C)CCCC3 ?
A549 viability: inactive; IDH1 R132H inh: inactive; Nrf2 activator: inactive

What do the screens show for `COc1ccc(Cn2nnc3c(=O)[nH]c(C4CCCN(C(=O)c5ccc(C)cc5)C4)nc32)cc1` (stereo not drawn)?
A549 viability: inactive; Nrf2 activator: inactive; Nrf2 block: inactive

What do the screens show for `CCOc1ccc(NC(=O)c2ccc(-c3csc(C)n3)cc2)cc1`?
A549 viability: inactive; IDH1 R132H inh: inactive; ELG1 DNA repair: inconclusive; Nrf2 activator: inactive; Nrf2 block: inconclusive

Results for COc1ccc(OC)c(C2=Nn3c(nnc3-c3ccccc3C)SC2)c1 ?
A549 viability: inactive; Nrf2 block: inactive

What do the screens show for `CCCc1nc2ccc(NC(=O)NCCC(=O)OCC)cc2c(=O)n1Cc1ccc(Cl)cc1`?
A549 viability: inactive; IDH1 R132H inh: inactive; ELG1 DNA repair: 21µM; Nrf2 activator: inactive; Nrf2 block: inactive

How did COc1ccc(NC(=O)CN2C(=O)NC3(CCCCC3C)C2=O)cc1OC (stereo not drawn) do in these assays?
A549 viability: inactive; IDH1 R132H inh: inactive; ELG1 DNA repair: inactive; Nrf2 activator: inactive; Nrf2 block: inactive

Results for CCCC(=O)N1CCN(c2nnc(-c3ccccc3)c3ccccc23)CC1 ?
A549 viability: inactive; IDH1 R132H inh: inactive; ELG1 DNA repair: inactive; Nrf2 activator: inactive; Nrf2 block: inactive

Results for CC1CCCCC1NC(=O)CN1CCC(NC(=O)c2ccc([N+](=O)[O-])cc2)CC1 (stereo not drawn) ?
A549 viability: inactive; IDH1 R132H inh: inactive; ELG1 DNA repair: inactive; Nrf2 activator: inactive; Nrf2 block: 7.31µM

How did COc1ccc(CNc2ncnc3ccc(-c4c(C)noc4C)cc23)cc1 do in these assays?
A549 viability: inactive; Nrf2 block: inactive

What do the screens show for `Cc1cc(C)cc(N(CC(=O)Nc2c(C)cc(C)cc2C)S(=O)(=O)c2c(C)nn(C)c2C)c1`?
A549 viability: inactive; IDH1 R132H inh: inactive; Nrf2 activator: inactive; Nrf2 block: inactive

How did CCCCC(=O)Nc1cccc(-c2nc3ncccc3o2)c1C do in these assays?
A549 viability: inactive; IDH1 R132H inh: inactive; ELG1 DNA repair: inactive; Nrf2 activator: inactive; Nrf2 block: inactive

What do the screens show for `O=C(Nc1ccccc1N1CCCC1)c1ccc([N+](=O)[O-])o1`?
A549 viability: inconclusive; IDH1 R132H inh: inactive; ELG1 DNA repair: inconclusive; Nrf2 activator: inconclusive; Nrf2 block: 16µM

What do the screens show for `Cc1ccc2nc(NC(=O)C3CCCN(S(=O)(=O)c4cccc5nsnc45)C3)sc2c1` (stereo not drawn)?
A549 viability: inactive; IDH1 R132H inh: inactive; ELG1 DNA repair: 18.4µM; Nrf2 activator: inactive; Nrf2 block: inconclusive

How did CC(=O)Nc1ccc(S(=O)(=O)N2CCN(Cc3ccccc3[N+](=O)[O-])CC2)cc1 do in these assays?
A549 viability: inactive; IDH1 R132H inh: inactive; ELG1 DNA repair: 9.2µM; Nrf2 activator: inactive; Nrf2 block: inconclusive

What do the screens show for `Cn1cnc(C(=O)NC2CCN(C(=O)OC(C)(C)C)CC2)c1C(=O)NC1CCN(C(=O)OC(C)(C)C)CC1`?
A549 viability: inactive; IDH1 R132H inh: inactive; ELG1 DNA repair: 10µM; Nrf2 activator: inactive; Nrf2 block: inactive

How did Cn1ccc2c(N3CCCCCCC3)cc3c(c21)C1CCC3O1 (stereo not drawn) do in these assays?
Nrf2 activator: inactive

What do the screens show for `CCOc1cc(/C=N/NC(=O)c2ccncc2)cc(Cl)c1OS(C)(=O)=O`?
A549 viability: inactive; IDH1 R132H inh: inactive; ELG1 DNA repair: 15µM; Nrf2 activator: inactive; Nrf2 block: inactive

How did CC1CCN(C(=O)c2scc3c2OCCO3)CC1 do in these assays?
A549 viability: inactive; IDH1 R132H inh: inactive; ELG1 DNA repair: 18.4µM; Nrf2 activator: inactive; Nrf2 block: inconclusive

Results for CC(C)(C)OC(=O)C[C@@H]1C/C=C\C[C@@H](CC(=O)N(CCO)Cc2ccccc2)C(=O)N[C@H](Cc2c[nH]c3ccccc23)COC1=O ?
A549 viability: inactive; IDH1 R132H inh: inactive; ELG1 DNA repair: inconclusive; Nrf2 activator: inactive; Nrf2 block: inactive

Results for COc1cccc(C2C(C(=O)c3ccc(C)o3)=C(O)C(=O)N2CCN2CCOCC2)c1 (stereo not drawn) ?
A549 viability: inactive; IDH1 R132H inh: inactive; ELG1 DNA repair: 21µM; Nrf2 activator: inactive; Nrf2 block: inactive

Results for COc1cccc(-c2csc(N3CCN(C(=S)Nc4ccccc4Cl)CC3)n2)c1 ?
A549 viability: inactive; IDH1 R132H inh: inactive; ELG1 DNA repair: inactive; Nrf2 activator: inactive; Nrf2 block: inconclusive

How did Cc1cc(/C=N/Nc2nc(N3CCOCC3)nc(N3CCOCC3)n2)c(C)n1-c1ccccc1 do in these assays?
A549 viability: inactive; IDH1 R132H inh: inactive; ELG1 DNA repair: 7.3µM; Nrf2 activator: inactive; Nrf2 block: inactive

Results for O=C(NCc1ccccc1)c1nc(S(=O)(=O)Cc2ccc(F)cc2)ncc1Cl ?
A549 viability: inconclusive; IDH1 R132H inh: inactive; Nrf2 activator: inactive; Nrf2 block: 26µM

How did Cc1ccc(CN(Cc2ccco2)C(=S)NCC(=O)NCc2cccnc2)cc1 do in these assays?
A549 viability: inactive; IDH1 R132H inh: inactive; ELG1 DNA repair: inconclusive; Nrf2 activator: inactive; Nrf2 block: 7.31µM

From PubChem BioAssay
